Reference: the supplement of paper PMC9877034
Counter-ions that a name gives are not always drawn. The full ranking holds about 1,000 compounds; the median of “cFRET/donor change relative to DMSO, normalised to beta-lapachone positive control (supercomplex I-IV assembly)” is about 0.18, and the lowest 2% start at about -1. Only a selection was taken, and the lowest values are over-represented in it overall.

What follows are compounds tested on C2C12 (NDUFB8-AcGFP / COX8A-DsRed-Monomer FRET reporter) (assay: cFRET/donor change relative to DMSO, normalised to beta-lapachone positive control (supercomplex I-IV assembly) (fraction of beta-lapachone effect); higher = more respiratory supercomplex assembly). Settings: 40 µM; 24 h.
Method: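 Cells were treated with 40 uM compound for 24 h and imaged on an IN Cell Analyzer 6000. Corrected FRET was divided by donor signal (cFRET/donor) and measured in two replicate experiments. The score is (mean cFRET/donor of compound - mean DMSO) / (mean beta-lapachone 40 uM - mean DMSO). Compounds flagged for prominent cell death, abnormal morphology or decreased cell number were excluded.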
`CC(C)[C@H](N)C(=O)OCC(CO)OCn1cnc2c(=O)[nH]c(N)nc21` (some centres undefined) [Valganciclovir hydrochloride hydrate] was tested, and the cFRET/donor change was -0.064.
`NCCS(=O)(=O)O` [Taurine] was tested, and the cFRET/donor change was -0.02.
With `CO[C@H]1O[C@@H]2O[C@@]3(C)CC[C@H]4[C@H](C)CC[C@@H]([C@H]1C)[C@@]24OO3` [Artemether] the cFRET/donor change was 0.954.
`CNS(=O)(=O)CCc1ccc2[nH]cc(C3CCN(C)CC3)c2c1` [Naratriptan hydrochloride] gave a cFRET/donor change of 0.347.
Work on `C[C@]12CC[C@@H]3c4ccc(O)cc4C[C@@H](CCCCCCCCC[S+]([O-])CCCC(F)(F)C(F)(F)F)[C@H]3[C@@H]1CC[C@@H]2O` (some centres undefined) [Fulvestrant] yielded a cFRET/donor change of 0.0846.
`O=CN(O)CCCP(=O)(O)O` [Fosmidomycin sodium salt hydrate] showed a cFRET/donor change of 0.0766.
`CN1[C@@H]2CC[C@H]1CC(OC(=O)c1c[nH]c3ccccc13)C2` (some centres undefined) [3-Tropanyl-indole-3-carboxylate hydrochloride] gave a cFRET/donor change of 0.435.
Work on `CC(NCCc1ccc(O)cc1)C(O)c1ccc(O)cc1` (centres undefined) [Ritodrine hydrochloride] yielded a cFRET/donor change of -0.0849.
For `Cc1c(O)cccc1C(=O)N[C@@H](CSc1ccccc1)[C@H](O)CN1C[C@H]2CCCC[C@H]2C[C@H]1C(=O)NC(C)(C)C` [Nelfinavir mesylate hydrate], the cFRET/donor change was -0.54.
`CN(C)c1nc(N)c(C(=O)NC(=N)N)nc1Cl` [5-(N,N-Dimethyl)amiloride hydrochloride] gave a cFRET/donor change of 0.174.
Compound `CN(C)CCC(c1ccc(Br)cc1)c1ccccn1` (single isomer, unassigned; (+)) [(+)-Brompheniramine maleate] has a cFRET/donor change of 0.114.
For `N[C@H](C(=O)O)[C@H](O)c1ccc(O)c(O)c1`, the cFRET/donor change was 0.419.
For `O=c1c(O)c(-c2ccc(O)cc2O)oc2cc(O)cc(O)c12` [Morin], the cFRET/donor change was -3.25.
Compound `Nc1nc2ccc(Cl)cc2c2nc(-c3ccco3)nn12` has a cFRET/donor change of 0.163.
`Clc1ccc(N2CCN(Cc3cc4ccccn4n3)CC2)cc1` gave a cFRET/donor change of 0.359.
Work on `CCCCc1ncc(/C=C(\Cc2cccs2)C(=O)O)n1Cc1ccc(C(=O)O)cc1` [Eprosartan mesylate] yielded a cFRET/donor change of -0.151.
For `COc1ccc(C2(O)OC(=O)C(c3ccc4c(c3)OCO4)=C2Cc2cc(OC)c(OC)c(OC)c2)cc1` (centres undefined), the cFRET/donor change was 0.173.
`CCOC(=O)[N-]c1c[n+](N2CCOCC2)no1` [Molsidomine] gave a cFRET/donor change of 0.0144.
Compound `Cc1cn(C2C=CC(CO)O2)c(=O)[nH]c1=O` (centres undefined) [2',3'-didehydro-3'-deoxythymidine] has a cFRET/donor change of 0.515.
`COCCOc1cc2ncnc(Cl)c2cc1OCCOC` gave a cFRET/donor change of 0.0633.
Work on `O=C(O)COCCN1CCN(C(c2ccccc2)c2ccc(Cl)cc2)CC1` (centres undefined) [Cetirizine dihydrochloride] yielded a cFRET/donor change of 0.511.
With `CN1CCc2cc(Cl)c(O)cc2[C@@H](c2ccccc2)C1` the cFRET/donor change was 0.549.
Compound `NCC(O)c1ccc(O)c(O)c1` (racemic) [(±)-Norepinephrine (+)bitartrate] has a cFRET/donor change of -0.03.
`CCc1ccc(/C=C2/SC(=S)NC2=O)cc1` showed a cFRET/donor change of -1.41.
With `COc1cc2nc(N(C)CCCNC(=O)C3CCCO3)nc(N)c2cc1OC` (centres undefined) [Alfuzosin hydrochloride] the cFRET/donor change was 0.0541.
With `O=C(O)c1cc(=O)c2ccccc2[nH]1` [Kynurenic acid] the cFRET/donor change was -0.161.
In the case of `Cc1cc(Cl)ccc1OCCCC(=O)NO` [Droxinostat], the cFRET/donor change is reported as 0.131.
Work on `O=C1c2ccccc2C(=O)c2c(NCCc3ccc(O)cc3)ccc(NCCc3ccc(O)cc3)c21` yielded a cFRET/donor change of -1.29.
`N=C(N)NC(=O)c1nc(Cl)c(N)nc1N` [Amiloride hydrochloride] gave a cFRET/donor change of -0.0692.
`Cc1cc(NC2CCCCC2)nc(-n2nc(C)cc2C)n1` showed a cFRET/donor change of 0.569.
For `CCCCN(CC)c1nc(C)nc2c1c(C)cn2-c1c(C)cc(C)cc1C`, the cFRET/donor change was 0.353.
`O=C(NOCC1CC1)c1cc(Br)c(F)c(F)c1Nc1ccc(I)cc1Cl` gave a cFRET/donor change of 0.176.
With `Nc1nc2c(c(=O)[nH]1)C[C@@H](CCc1ccc(C(=O)N[C@@H](CCC(=O)O)C(=O)O)cc1)CN2` [Lometrexol hydrate] the cFRET/donor change was -0.284.
`NC(N)=NCc1cccc(I)c1` [m-Iodobenzylguanidine hemisulfate] showed a cFRET/donor change of -0.0455.
`CNC(=O)[C@H]1O[C@@H](n2cnc3c(NCc4ccc(N)cc4)ncnc32)[C@H](O)[C@@H]1O` showed a cFRET/donor change of 0.125.
With `CC(C)c1c(C(=O)Nc2ccccc2)c(-c2ccccc2)c(-c2ccc(F)cc2)n1CC[C@@H](O)C[C@@H](O)CC(=O)O` [Atorvastatin calcium salt trihydrate] the cFRET/donor change was -0.0539.
With `Nc1ccn([C@@H]2O[C@H](CO)[C@@H](O)C2(F)F)c(=O)n1` [Gemcitabine hydrochloride] the cFRET/donor change was 0.261.
`COc1ccc(S(=O)(=O)Nc2nc(-c3cccc([N+](=O)[O-])c3)cs2)cc1OC` was tested, and the cFRET/donor change was 0.458.
`O=c1[nH]c(=O)n(C2CCCO2)cc1F` (centres undefined) [Tegafur] showed a cFRET/donor change of 0.268.
